Structures can show the parent of a compound that is named as a salt.

Sequence of IKZF1 (dCK*-IKZF1 fusion in HEK293FT) (Q13422 whole entry, looked up, the tested form may be a part): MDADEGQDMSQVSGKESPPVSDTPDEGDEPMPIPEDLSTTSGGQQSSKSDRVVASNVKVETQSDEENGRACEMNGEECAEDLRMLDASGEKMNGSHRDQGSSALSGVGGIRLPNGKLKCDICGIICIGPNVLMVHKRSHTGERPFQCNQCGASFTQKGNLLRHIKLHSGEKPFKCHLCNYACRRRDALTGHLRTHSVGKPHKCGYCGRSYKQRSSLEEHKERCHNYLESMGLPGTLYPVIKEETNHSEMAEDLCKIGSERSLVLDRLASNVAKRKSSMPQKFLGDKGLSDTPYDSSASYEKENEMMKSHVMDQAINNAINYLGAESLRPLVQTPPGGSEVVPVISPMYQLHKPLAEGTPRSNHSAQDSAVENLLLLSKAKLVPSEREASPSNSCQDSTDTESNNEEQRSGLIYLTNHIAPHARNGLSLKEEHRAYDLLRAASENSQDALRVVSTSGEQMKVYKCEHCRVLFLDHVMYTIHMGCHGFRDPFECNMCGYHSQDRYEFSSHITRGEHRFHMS

In this experiment the target is IKZF1 (dCK*-IKZF1 fusion in HEK293FT) (UniProt Q13422). Kind of experiment: inhibition of IKZF1 HTRF signal (DMSO = 0%, pomalidomide 10 uM = 100%); higher = lower IKZF1 protein level. Conditions: compound concentration: 5 uM, overnight (~20 h). In outline:
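Compound was tested at 5 μM in single wells on HEK293FT cells (2000/well, 384-well) stably carrying an IKZF1 fusion, overnight at 37 °C. Total IKZF1 was measured in lysates with a commercial HTRF antibody kit as the background-subtracted 665/620 nm time-resolved FRET ratio. The reported figure is percent inhibition of IKZF1 signal, scaled per plate between vehicle and a reference degrader. The vehicle anchor was 0% and the degrader anchor 100%.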
In general terms: Time-resolved FRET reads energy transfer from a long-lived donor to a nearby acceptor.
On to `CN1CCN(CCCN2c3ccccc3Sc3ccc(C(F)(F)F)cc32)CC1`, for which the “inhibition of IKZF1 HTRF signal” value came to 5.07%.

For the compound `COc1ncnc(NS(=O)(=O)c2ccc(N)cc2)c1OC`, the “inhibition of IKZF1 HTRF signal” value was -56.1%.

Take `Nc1ncnc2c1ncn2[C@@H]1O[C@H](COP(=O)(O)OP(=O)(O)OP(=O)(O)OP(=O)(O)OC[C@H]2O[C@@H](n3cnc4c(N)ncnc43)C(O)C2O)C(O)C1O` (stereo not given in full) [P1,P4-DI(adenosine-5')tetraphosphate ammonium salt]: the “inhibition of IKZF1 HTRF signal” value was -38%.

Take `C=C1/C(=C\C=C2/CCC[C@]3(C)[C@@H]([C@H](C)CCCC(C)(C)O)CC[C@@H]23)C[C@@H](O)C[C@@H]1O` [Calcitriol (Rocaltrol)]: the “inhibition of IKZF1 HTRF signal” value came out at 7.56%.

Turning to `C=C1C(=O)O[C@@H]2C=C(C)CCC=C(C)CC[C@@H]12` [costunolide], the “inhibition of IKZF1 HTRF signal” value was -26.8%.

Take `CO[C@@]12[C@@H]3NC3CN1C1=C(C(=O)C(N)=C(C)C1=O)[C@@H]2COC(N)=O` (stereo not given in full): the “inhibition of IKZF1 HTRF signal” value was -1.54%.

For the compound `CO[C@H]1CC[C@H](N2C(=O)CNc3ncc(-c4ccc(C(C)(C)O)nc4)nc32)CC1`, the “inhibition of IKZF1 HTRF signal” value was -19.1%.

For the compound `CN1CCC[C@@H]1CCO[C@](C)(c1ccccc1)c1ccc(Cl)cc1`, the “inhibition of IKZF1 HTRF signal” value was -21.3%.

Turning to `CCOC(=O)C1=C(C)NC(C)=C(C(=O)OC)C1c1cccc([N+](=O)[O-])c1` (stereo not given), the “inhibition of IKZF1 HTRF signal” value was -32.3%.

For `O=C(/C=C/c1ccc(O)c(O)c1)c1ccc(O)cc1O` [Butein], the “inhibition of IKZF1 HTRF signal” value stood at 8.77%.

On to `CC[C@@]1(O)C(=O)OCc2c1cc1n(c2=O)Cc2c-1nc1cc(F)c(C)c3c1c2[C@@H](N)CC3.CS(=O)(=O)O` [Exatecan Mesylate], for which the “inhibition of IKZF1 HTRF signal” value was -4.98%.

`CO[C@H]1O[C@@H]2O[C@@]3(C)CC[C@H]4[C@H](C)CC[C@@H]([C@H]1C)[C@@]24OO3` [Artemether]: the “inhibition of IKZF1 HTRF signal” value is -26.4%.

For the compound `CN1CCC(=C2c3ccccc3Sc3ccccc32)CC1`, the “inhibition of IKZF1 HTRF signal” value was -29.9%.

Regarding `CCCCCCCCCCCCCCCC[N+](C)(C)Cc1ccccc1` [Benzyldimethylhexadecylammonium chloride hydrate], the “inhibition of IKZF1 HTRF signal” value was 20.2%.

For `Nc1ncn([C@H]2C[C@H](O)[C@@H](CO)O2)c(=O)n1` [decitabine], the “inhibition of IKZF1 HTRF signal” value came to 27.4%.

With `Cc1ncsc1-c1ccc(CNC(=O)[C@@H]2C[C@@H](O)CN2C(=O)[C@@H](NC(=O)COCCCCOc2ccc(-c3ccc(N4C(=S)N(c5ccc(C#N)c(C(F)(F)F)c5)C(=O)C4(C)C)cc3)cc2)C(C)(C)C)cc1`, the “inhibition of IKZF1 HTRF signal” value was 21.2%.

As to `NC(=S)N/N=C/c1ncccc1N` [Triapine], the “inhibition of IKZF1 HTRF signal” value is -21.7%.

Consider `FC(F)(F)c1ccccc1-c1cc(C(F)(F)F)c2[nH]c(C3=NOC4(CCCCC4)C3)nc2c1`, for which the “inhibition of IKZF1 HTRF signal” value was 28.1%.

Regarding `NC(=O)c1ccc[n+]([C@@H]2O[C@H](COP(=O)(O)OP(=O)(O)OC[C@H]3O[C@@H](n4cnc5c(N)ncnc54)[C@H](O)[C@@H]3O)[C@@H](O)[C@H]2O)c1`, the “inhibition of IKZF1 HTRF signal” value is -23.1%.

With `O=C(O)c1cc([N+](=O)[O-])ccc1NCCCc1ccccc1`, the “inhibition of IKZF1 HTRF signal” value was -22.5%.

With `COc1cc([C@@H]2c3cc4c(cc3[C@@H](O[C@@H]3O[C@@H]5COC(c6cccs6)O[C@H]5[C@H](O)[C@H]3O)[C@H]3COC(=O)C23)OCO4)cc(OC)c1O` (stereo not given in full) [Teniposide], the “inhibition of IKZF1 HTRF signal” value is -45.1%.

For the compound `COc1cc(C(=O)NS(=O)(=O)c2ccccc2C)ccc1Cc1cn(C)c2ccc(NC(=O)OC3CCCC3)cc12` [Zafirlukast], the “inhibition of IKZF1 HTRF signal” value was -43.3%.

In the case of `C=CCNc1c(O)cc2c(O)c1C[C@@H](C)C[C@H](OC)[C@H](O)[C@@H](C)/C=C(\C)[C@H](OC(N)=O)[C@@H](OC)/C=C\C=C(/C)C(=O)N2` [Retaspimycin (Hydrochloride)], the “inhibition of IKZF1 HTRF signal” value is -31%.

For `CCCCCCCCCCC(CO)CCCCCCCC` (stereo not given) [2-Octyldodecan-1-ol], the “inhibition of IKZF1 HTRF signal” value was -45%.

As for `Oc1cc(O)c2cc(O)c(-c3cc(O)c(O)c(O)c3)[o+]c2c1` [delphinidin], the “inhibition of IKZF1 HTRF signal” value was 43.4%.

Turning to `CNCCC(Oc1ccc(C(F)(F)F)cc1)c1ccccc1` (stereo not given) [Fluoxetine HCl], the “inhibition of IKZF1 HTRF signal” value was -26.7%.

On to `C=C1/C(=C/C=C2\CCC[C@]3(C)[C@@H]([C@H](C)/C=C/[C@@H](C)C(C)C)CC[C@@H]23)C[C@@H](O)C[C@@H]1O` [Doxercalciferol (Hectorol)], for which the “inhibition of IKZF1 HTRF signal” value is -23%.

As to `O=C(O)c1cc(/N=N/c2ccc(O)c(C(=O)O)c2)ccc1O`, the “inhibition of IKZF1 HTRF signal” value was -32.5%.

On to `CCN(CCCCCOCC(=O)N[C@H](C(=O)N1C[C@H](O)C[C@H]1C(=O)N[C@@H](C)c1ccc(-c2scnc2C)cc1)C(C)(C)C)CCOc1ccc(C(=O)c2c(-c3ccc(O)cc3)sc3cc(O)ccc23)cc1`, for which the “inhibition of IKZF1 HTRF signal” value was 3.72%.

With `CC(C)(C)c1ccc(-c2nc3cccc(N4CCN(Cc5ccc6nccnc6c5)CC4)c3[nH]2)cc1`, the “inhibition of IKZF1 HTRF signal” value is -23.9%.

The values are drawn from the supplement of paper PMC12340641.
